Target: Tumor necrosis factor receptor superfamily member 10B (Homo sapiens) (UniProt O14763)
Assay: viability loss of caspase-8 NB7 cells with TRAIL – with/without TRAIL, luminescence panel, confirmation (AID 651596)
Conditions: NB7 neuroblastoma + caspase-8, TRAIL sensitization, NB7 Caspase-8, with TRAIL, mean of runs, at 10 µM, stronger effect = higher value

Sequence of Tumor necrosis factor receptor superfamily member 10B (Homo sapiens) (O14763 whole entry, looked up): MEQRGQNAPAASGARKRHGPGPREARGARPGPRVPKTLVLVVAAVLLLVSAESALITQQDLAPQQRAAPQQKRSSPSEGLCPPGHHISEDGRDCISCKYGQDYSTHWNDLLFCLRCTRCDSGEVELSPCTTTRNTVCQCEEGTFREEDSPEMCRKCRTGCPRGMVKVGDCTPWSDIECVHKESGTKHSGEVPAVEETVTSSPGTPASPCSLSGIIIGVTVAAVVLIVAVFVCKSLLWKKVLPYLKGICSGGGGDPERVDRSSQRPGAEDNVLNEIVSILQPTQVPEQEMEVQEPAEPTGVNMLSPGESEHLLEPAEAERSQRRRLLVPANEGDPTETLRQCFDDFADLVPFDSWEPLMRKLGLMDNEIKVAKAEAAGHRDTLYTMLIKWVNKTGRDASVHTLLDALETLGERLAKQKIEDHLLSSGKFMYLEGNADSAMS

Question: For `COC(=O)c1ccc(-c2nc3cc(N)ccc3o2)cc1`, which activity is on record?
Answer: Its activity is 61.9%.

Question: For `Cn1c(N/N=C/c2cc3ccccc3nc2Cl)nc2ccccc21`, which activity is on record?
Answer: The activity was 92.3%.

Question: For `Cc1nn(-c2ccccc2)c(Cl)c1CN(C(=O)CCl)c1cccc2ccccc12`, which activity is on record?
Answer: Its activity is 98.8%.

Question: Which activity does the source give for `COc1ccc(C)cc1NC(=O)CN(Cc1nnc(-c2ccc(Cl)cc2)o1)C1CCCC1` here?
Answer: The activity was 76.7%.

Question: Which activity does the source give for `CCc1n[n+](CC(=O)c2ccccc2)c(N)s1` here?
Answer: Its activity is 44.6%.

Question: With `COn1c(SCc2ccc(C)cc2C)nc2ccccc2c1=O` as the molecule, how does the activity read?
Answer: Its activity is 69.7%.

Question: Which activity does the source give for `CC(C)(C)Nc1ncnc2c1cnn2-c1ccccc1` here?
Answer: Its activity is 73.8%.

Question: With `CC(C)(C)C(=O)Nc1cccc(-c2nc3ccccc3c(=O)o2)c1` as the molecule, how does the activity read?
Answer: The activity was 59.2%.

Question: For `Cc1ccc(-n2c(C3CC3c3ccc(Cl)cc3)n[nH]c2=S)cc1` (stereo not drawn), which activity is on record?
Answer: Its activity is 52.8%.

Question: Which activity does the source give for `CC(=C/c1ccccc1)/C=N/NC(=O)c1ccccn1` here?
Answer: The activity was 87.2%.

Question: With `Cc1nc2sc(-c3ccccc3)cc2c(=O)n1N` as the molecule, how does the activity read?
Answer: The activity was 59.7%.

Question: Which activity does the source give for `Cc1ccc(C(=O)Nc2nc3ccccc3c(=O)s2)cc1` here?
Answer: The activity was 80.8%.

Question: Which activity does the source give for `CC1(C)N=C(N)N=C(N)N1CCCCc1ccccc1` here?
Answer: The activity was 63.6%.

Question: With `S=c1nc[nH]c2c1ncn2C1CCCO1` (stereo not drawn) as the molecule, how does the activity read?
Answer: Its activity is 17.8%.

Question: For `CC(C)N(Cc1ccccc1)C(=O)COC(=O)c1cnc(Cl)c(Cl)c1`, which activity is on record?
Answer: The activity was 81.2%.

Question: For `CN(C)S(=O)(=O)c1ccc(C(=O)Nc2nnc(SCC(=O)N3CCOCC3)s2)cc1`, which activity is on record?
Answer: The activity was 62.7%.

Question: For `CN(C)CCCn1cnc2c(c1=N)C(c1ccccc1)c1ccc3ccccc3c1O2` (stereo not drawn), which activity is on record?
Answer: The activity was 88.5%.

Question: For `O=C(C[C@H]1C/C=C\C[C@@H](NC(=O)OCC2c3ccccc3-c3ccccc32)C(=O)O[C@@H](c2ccccc2)CNC1=O)N[C@H](CO)Cc1ccccc1`, which activity is on record?
Answer: The activity was 64.2%.

Question: Which activity does the source give for `O=C1CCC(=O)N1c1ccc(-c2nc3ccccc3s2)cc1` here?
Answer: Its activity is 76.8%.

Question: For `Cc1ccc(Nc2nc(CSc3nnnn3C)cs2)cc1`, which activity is on record?
Answer: Its activity is 23.2%.

Question: With `NC(=O)c1ccsc1NC(=O)c1ccc(N2CCCC2=O)cc1` as the molecule, how does the activity read?
Answer: The activity was 87.3%.

Question: For `C/C(=N\NC(=O)c1nn(C)c(C)c1Br)c1cccc(NC(=O)c2ccc(F)cc2)c1`, which activity is on record?
Answer: Its activity is 46%.

Question: For `Nc1nc(N)c(-c2cccc(C(F)(F)F)c2)c(Cc2cccc(C(F)(F)F)c2)n1`, which activity is on record?
Answer: Its activity is 81.6%.

System: not listed separately
Assay: as above
Conditions: NB7 neuroblastoma + caspase-8, without TRAIL, NB7 Caspase-8, without TRAIL, mean of runs, at 10 µM

Question: Which activity does the source give for `CCc1ccc(OCc2nc(-c3ccccn3)no2)c(Br)c1` here?
Answer: Its activity is 46.4%.

Question: With `Nc1cnnc(N/N=C\c2ccccc2)c1Cl` as the molecule, how does the activity read?
Answer: The activity was 19.8%.

Question: With `CCOc1ccc(C(=O)Nc2ccc3c(c2)OCCO3)cc1` as the molecule, how does the activity read?
Answer: The activity was 61.4%.

Question: For `COc1ccc(C(=O)NCc2cn3cccc(C)c3n2)cc1OC`, which activity is on record?
Answer: The activity was 3.77%.

Question: For `CCC1CCCCN1c1ccc([N+](=O)[O-])cc1/C=N/NC(=O)Cn1c2ccccc2c(=O)c2ccccc21` (stereo not drawn), which activity is on record?
Answer: The activity was 66.7%.

Question: For `Cc1ccc(Nc2nc(N)c3ccccc3n2)cc1Cl`, which activity is on record?
Answer: The activity was 73.1%.

Question: For `Clc1nc2ccccc2cc1/C=N/Nc1nc2ccccc2[nH]1`, which activity is on record?
Answer: Its activity is 81.5%.

Question: With `Nc1cc2sc(-c3ccc(C(=O)O)cc3)nc2cc1Cl` as the molecule, how does the activity read?
Answer: Its activity is 42.5%.

Question: Which activity does the source give for `COn1c(SCc2ccccc2)nc2ccccc2c1=O` here?
Answer: Its activity is 59.9%.

Question: Which activity does the source give for `CC(C)c1ccc(NC(=O)Nc2nc(C(N)COCc3ccccc3)cs2)cc1` (stereo not drawn) here?
Answer: Its activity is 80.4%.

Question: For `O=C(C[C@H]1C/C=C\C[C@H](NC(=O)OCC2c3ccccc3-c3ccccc32)C(=O)OC[C@H](Cc2ccccc2)NC1=O)N[C@H](CO)Cc1ccccc1`, which activity is on record?
Answer: The activity was -2.65%.

Question: Which activity does the source give for `OCC1OC(n2cnc3c(NCc4ccco4)ncnc32)C(O)C1O` (stereo not drawn) here?
Answer: Its activity is 54.3%.

Question: Which activity does the source give for `Clc1ccc2nc(-c3ccccc3)cn2c1` here?
Answer: Its activity is 74.1%.

Question: For `O=c1c(-c2ccc3c(c2)OCCO3)coc2cc(OC3OC(CO)C(O)C(O)C3O)ccc12` (stereo not drawn), which activity is on record?
Answer: The activity was 53.9%.

Question: With `Cc1ccc(C(=O)N/C(=C\c2ccc(-c3ccccc3[N+](=O)[O-])o2)C(=O)NCCCN2CCOCC2)cc1` as the molecule, how does the activity read?
Answer: The activity was 48.9%.

Question: Which activity does the source give for `COc1cc(OC)nc(Nc2nc(C(N)Cc3ccc(C(F)(F)F)cc3)cs2)n1` (stereo not drawn) here?
Answer: The activity was 77.7%.

Question: For `Cc1nc2cc(Nc3nnc(-c4ccccc4)c4ccccc34)ccc2n1C`, which activity is on record?
Answer: Its activity is 83.9%.

Question: For `COC(=O)c1ccc(-c2nc3cc(N)ccc3o2)cc1`, which activity is on record?
Answer: The activity was 44.6%.

Question: For `Cn1c(N/N=C/c2cc3ccccc3nc2Cl)nc2ccccc21`, which activity is on record?
Answer: Its activity is 94%.

Question: Which activity does the source give for `Cc1nn(-c2ccccc2)c(Cl)c1CN(C(=O)CCl)c1cccc2ccccc12` here?
Answer: Its activity is 99.7%.

Question: Which activity does the source give for `COc1ccc(C)cc1NC(=O)CN(Cc1nnc(-c2ccc(Cl)cc2)o1)C1CCCC1` here?
Answer: The activity was 92%.

Question: Which activity does the source give for `CCc1n[n+](CC(=O)c2ccccc2)c(N)s1` here?
Answer: The activity was 35.9%.

Question: For `COn1c(SCc2ccc(C)cc2C)nc2ccccc2c1=O`, which activity is on record?
Answer: The activity was 35.5%.

Question: Which activity does the source give for `CC(C)(C)Nc1ncnc2c1cnn2-c1ccccc1` here?
Answer: The activity was 69.5%.

Question: For `CC(C)(C)C(=O)Nc1cccc(-c2nc3ccccc3c(=O)o2)c1`, which activity is on record?
Answer: The activity was 61.9%.

Question: With `Cc1ccc(-n2c(C3CC3c3ccc(Cl)cc3)n[nH]c2=S)cc1` (stereo not drawn) as the molecule, how does the activity read?
Answer: Its activity is 46.7%.

Question: Which activity does the source give for `CC(=C/c1ccccc1)/C=N/NC(=O)c1ccccn1` here?
Answer: Its activity is 85.2%.

Question: Which activity does the source give for `Cc1nc2sc(-c3ccccc3)cc2c(=O)n1N` here?
Answer: The activity was 44.8%.

Question: For `Cc1ccc(C(=O)Nc2nc3ccccc3c(=O)s2)cc1`, which activity is on record?
Answer: The activity was 80%.

Question: For `CC1(C)N=C(N)N=C(N)N1CCCCc1ccccc1`, which activity is on record?
Answer: The activity was 68.3%.

Question: With `S=c1nc[nH]c2c1ncn2C1CCCO1` (stereo not drawn) as the molecule, how does the activity read?
Answer: The activity was 47.4%.

Question: Which activity does the source give for `CC(C)N(Cc1ccccc1)C(=O)COC(=O)c1cnc(Cl)c(Cl)c1` here?
Answer: Its activity is 72%.

Question: For `CN(C)S(=O)(=O)c1ccc(C(=O)Nc2nnc(SCC(=O)N3CCOCC3)s2)cc1`, which activity is on record?
Answer: The activity was 66%.

Question: Which activity does the source give for `CN(C)CCCn1cnc2c(c1=N)C(c1ccccc1)c1ccc3ccccc3c1O2` (stereo not drawn) here?
Answer: The activity was 93.6%.

Question: With `O=C(C[C@H]1C/C=C\C[C@@H](NC(=O)OCC2c3ccccc3-c3ccccc32)C(=O)O[C@@H](c2ccccc2)CNC1=O)N[C@H](CO)Cc1ccccc1` as the molecule, how does the activity read?
Answer: Its activity is 43.2%.

Question: For `O=C1CCC(=O)N1c1ccc(-c2nc3ccccc3s2)cc1`, which activity is on record?
Answer: Its activity is 41%.

Question: Which activity does the source give for `Cc1ccc(Nc2nc(CSc3nnnn3C)cs2)cc1` here?
Answer: Its activity is 8.93%.

Question: Which activity does the source give for `NC(=O)c1ccsc1NC(=O)c1ccc(N2CCCC2=O)cc1` here?
Answer: The activity was 85.7%.

Question: With `C/C(=N\NC(=O)c1nn(C)c(C)c1Br)c1cccc(NC(=O)c2ccc(F)cc2)c1` as the molecule, how does the activity read?
Answer: Its activity is 50.5%.

Question: For `Nc1nc(N)c(-c2cccc(C(F)(F)F)c2)c(Cc2cccc(C(F)(F)F)c2)n1`, which activity is on record?
Answer: The activity was 80.7%.

Reference: PubChem BioAssay
